According to PMC5540273 (PLoS ONE, 2017):
Where two headings read alike, the source gives them in different places.

Tests used:
[1] = system: WNK1; details: concentration: 1 μM,replicates: in singlicate; n = 1
[2] = system: WNK2; details: concentration: 1 μM,replicates: in singlicate; n = 1
[3] = system: WNK3; details: concentration: 1 μM,replicates: in singlicate; n = 1
[4] = system: WNK4; details: concentration: 1 μM,replicates: in singlicate; n = 1
[5] = system: T1, YANK1; details: concentration: 1 μM,replicates: in singlicate; n = 1
T1 construct: gene STK32A

[6] = system: T2, YANK2; details: concentration: 1 μM,replicates: in singlicate; n = 1
T2 construct: gene STK32B

[7] = system: T3, YANK3; details: concentration: 1 μM,replicates: in singlicate; n = 1
T3 construct: gene STK32C

[8] = system: T4, YES; details: concentration: 1 μM,replicates: in singlicate; n = 1
T4 construct: gene YES1

[9] = system: T5, YSK1; details: concentration: 1 μM,replicates: in singlicate; n = 1
T5 construct: gene STK25

[10] = system: T6, YSK4; details: concentration: 1 μM,replicates: in singlicate; n = 1
T6 construct: gene MAP3K19

[11] = system: ZAK; details: concentration: 1 μM,replicates: in singlicate; n = 1
[12] = system: ZAP70; details: concentration: 1 μM,replicates: in singlicate; n = 1
[13] = system: T7, p38-alpha; details: n = 1
T7 construct: gene MAPK14

[14] = system: T8, p38-beta; details: concentration: 1 μM,replicates: in singlicate; n = 1
T8 construct: gene MAPK11

[15] = system: p38-delta; details: concentration: 1 μM,replicates: in singlicate; n = 1
[16] = system: T9, p38-gamma; details: concentration: 1 μM,replicates: in singlicate; n = 1
T9 construct: gene MAPK12

[17] = concentration: 1 μM,replicates: in singlicate
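Further: KINOMEscan kinase panel screen.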

| Compound | %Inh [1] [%] | %Inh [2] [%] | %Inh [3] [%] | %Inh [4] [%] | %Inh [5] [%] | %Inh [6] [%] | %Inh [7] [%] | %Inh [8] [%] | %Inh [9] [%] | %Inh [10] [%] | %Inh [11] [%] | %Inh [12] [%] | %Inh [13, 17] [%] | %Inh [14] [%] | %Inh [15] [%] | %Inh [16] [%] | %Inh ([13]; 1 µM) [%] |
| --- | --- | --- | --- | --- | --- | --- | --- | --- | --- | --- | --- | --- | --- | --- | --- | --- | --- |
| Nc1nc(Nc2ccccc2)cc(-c2ccc3c(N)n[nH]c3c2)n1 [GSK2225749] | 5 | 0 | 7 | 0 | 15 | 0 | 6 | 0 | 0 | 46 | 3 | 0 | 0 | 0 | 0 | 0 |  |
| CNC(=O)c1ccccc1Sc1ccc2c(/C=C/c3ccccn3)n[nH]c2c1 | 0 | 11 | 0 | 0 | 19 | 0 | 0 | 0 | 0 | 78 | 53 | 0 | 5 | 15 | 10 | 25 |  |
| O=C(NCCNc1ccnc(NCc2ccc(F)cc2)n1)c1cc2ccccc2s1 [GSK1379944] | 10 | 1 | 4 | 3 | 19 | 0 | 7 | 11 | 0 | 27 | 14 | 0 | 77 | 0 | 40 | 0 |  |
| CCn1c(-c2nonc2N)nc2c(C#CC(C)(C)O)nc(OCCN)cc21.Cl.Cl [GSK902056] | 12 | 24 | 28 | 2 | 12 | 0 | 35 | 19 | 0 | 99.7 | 14 | 0 | 0 | 0 | 16 | 0 |  |
| Cc1ccc2c(-c3ccncc3)c(-c3ccc(F)cc3)nn2c1.Cl [GW461484] | 0 | 0 | 26 | 22 | 31 | 15 | 12 | 0 | 7 | 0 | 14 | 0 | 99.9 | 39 | 13 | 12 |  |
| C[C@@H]1CCN(C(=O)CC#N)C[C@@H]1N(C)c1ncnc2[nH]ccc12 | 0 | 0 | 0 | 0 |  | 0 | 0 | 0 | 0 | 8 | 0 | 0 | 1 | 13 |  |  |  |
| Cc1n[nH]c2ccc(-c3cc(OC[C@@H](N)Cc4ccccc4)cnc3-c3ccoc3)cc12.O=C(O)C(F)(F)F.O=C(O)C(F)(F)F [GSK507358] | 8 | 11 | 0 | 6 | 72 | 90.5 | 47 | 22 | 22 | 99.8 | 0 | 0 |  | 0 | 50 | 33 |  |
| Cc1ccc(-n2nc(C(C)(C)C)cc2NC(=O)Nc2ccc(OCCN3CCOCC3)c3ccccc23)cc1 [GW839464] | 0 | 1 | 0 | 0 | 0 | 0 | 0 | 32 | 0 | 0 |  | 0 |  | 56 | 90.5 |  |  |
| Cc1occc1-c1nc(N)c(OC[C@@H](N)Cc2c[nH]c3ccccc23)cc1-c1cc2c(C)n[nH]c2cn1 [GSK1660450] | 0 | 5 | 0 | 0 | 96.6 | 95.2 | 93.1 | 40 | 57 | 99.7 | 31 | 0 |  | 0 | 22 | 24 |  |
| CC(C)Nc1cc(-c2ccc3c(N)n[nH]c3c2)nc(N)n1 [GSK2221681] | 0 | 0 | 0 | 0 | 37 | 0 | 2 | 4 | 14 | 41 | 0 | 0 | 0 | 0 | 1 | 2 |  |
| Cc1cc(C(=O)Nc2ccc(Oc3ccc4nc(NC(=O)C5CC5)cn4n3)cc2)nn1-c1ccccc1 | 0 | 0 | 0 | 10 | 0 | 3 | 0 | 25 | 1 | 1 | 48 | 0 | 11 | 27 | 0 | 52 |  |
| O=C(NCCCN1CCOC1=O)c1cnc(NCc2cc(Cl)ccc2Cl)nc1NC1CCCC1 | 0 | 0 | 0 | 18 | 0 | 0 | 2 | 31 | 0 | 11 | 10 | 0 | 9 | 0 | 44 | 1 |  |
| Cc1cc2cn[nH]c2cc1-c1cccc2c(N)c(C(N)=O)nnc12 | 21 | 3 | 23 | 11 | 26 | 0 | 0 | 0 | 0 | 71 | 21 | 32 | 0 | 2 | 0 | 52 |  |
| CC(C)N1C(=O)Cc2cc(Nc3ncc(C(F)(F)F)c(NCc4cccc(S(C)(=O)=O)c4)n3)ccc21 | 0 | 1 | 0 | 23 | 6 | 0 | 0 | 9 | 0 | 99.8 | 0 | 62 | 96.4 | 2 | 0 | 0 |  |
| Cl.Cl.Nc1nc(-c2ccc3c(N)n[nH]c3c2)cc(N2CCCC(NC(=O)c3ccccc3)C2)n1 (centres unmarked) [GSK2286775] | 37 | 10 | 19 | 0 | 0 | 0 | 0 | 14 | 22 | 36 | 100 | 0 | 0 | 0 | 21 | 21 |  |
| CN(C)CC(O)COc1ccc(Nc2nccc(-c3cnn4nc(N5CCOCC5)ccc34)n2)cc1 (centres unmarked) [GW767488] | 18 | 0 | 18 | 0 | 29 | 0 | 0 | 0 | 17 | 90 | 14 | 36 | 6 | 23 | 38 | 73 |  |
| C[C@H]1Oc2cc(cnc2N)-c2c(nn(C)c2C#N)CN(C)C(=O)c2ccc(F)cc21 | 0 | 2 | 0 | 0 | 0 | 12 | 3 | 2 | 0 | 0 | 0 | 0 | 9 | 18 | 0 | 5 |  |
| C[C@@H](Oc1cc(-c2cnn(C3CCNCC3)c2)cnc1N)c1c(Cl)ccc(F)c1Cl | 11 | 46 | 0 | 8 | 6 | 0 | 0 | 17 | 0 | 72 | 4 | 10 | 2 | 25 | 30 |  |  |
| NC(=O)c1cc(-c2ccccc2)cc2c(C3CCNCC3)c[nH]c12 [GSK301362] | 11 | 6 | 17 | 41 | 4 | 0 | 26 | 24 | 1 | 50 | 0 | 0 | 0 | 0 | 35 | 0 |  |
| COc1ccc(C[C@@H](CN)NC(=O)c2cc(Br)c(-c3ccnc4[nH]ccc34)s2)cc1.Cl.Cl [GSK1389063] | 11 | 32 | 5 | 0 | 71 | 46 | 50 | 22 | 100 | 99.6 | 0 | 0 | 0 | 0 | 46 | 0 |  |
| Cl.Oc1cc(-c2nc(-c3ccccc3)[nH]c2-c2ccncc2)ccc1Cl [SB-386023] | 0 | 0 | 0 | 38 | 0 | 26 | 0 | 31 | 0 | 0 | 25 | 15 |  | 26 | 0 | 36 | 85 |
| CCN(CC)CCOc1ccc(Nc2ncc3cc(-c4c(Cl)cccc4Cl)c(=O)n(C)c3n2)cc1 [SB-601273] | 26 | 86 | 66 | 42 | 95.1 |  | 27 | 100 | 37 | 99.2 | 94.2 | 63 | 100 | 98.1 | 16 | 18 |  |
| CN(C)CCOc1ccc(-c2cc(-c3c[nH]nc3-c3ccccn3)ccn2)cc1 [GW835314] | 9 | 13 | 0 | 0 | 89 | 0 | 0 | 55 | 0 | 28 | 60 | 11 | 16 | 4 | 0 | 27 |  |
| Cl.Cl.NC[C@H](CC1CCCCC1)NC(=O)c1cc(Br)c(-c2ccnc3[nH]ccc23)s1 [GSK1581427] | 0 | 3 | 5 | 0 | 42 | 0 | 18 | 1 | 0 | 99.6 | 0 | 0 | 0 | 0 | 4 | 0 |  |
| Cl.Cl.NC[C@H](Cc1ccc(C(F)(F)F)cc1)NC(=O)c1cc(Br)c(-c2ccnc3[nH]ccc23)s1 [GSK1487252] | 10 | 0 | 13 | 39 | 56 | 69 | 13 | 19 | 30 | 88 | 0 | 0 | 0 | 0 | 12 | 38 |  |
| CCN(CC)CCCCNc1ncc2cc(-c3c(Cl)cccc3Cl)c(NC(=O)NC(C)(C)C)nc2n1 | 0 | 51 | 0 | 0 | 53 | 32 | 0 | 94.6 | 58 | 49 | 1 | 0 | 98.2 | 81 | 28 | 26 |  |
| C=CC(=O)Nc1cc2c(Nc3ccc(F)c(Cl)c3)ncnc2cc1OCCCN1CCOCC1 [GW781483] | 16 | 0 | 20 | 0 | 17 | 0 | 0 | 15 | 0 | 49 | 0 | 31 | 19 | 0 | 20 | 0 |  |
